Only some compounds are listed: those with a hit (about 6.5% of all), similar ones and a draw of the others.
Abs 340nm: compounds absorbing at 340 nm | AID 708 | compound absorbance at 340 nm, fold over control | 65,000 tested, under 10 active | fold change at 10 µM;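 active = at 10 µM dose, initial 340 nm absorbance at least 2 fold that of control wells; inactive = change under 2 fold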;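 note: initial absorbance extrapolated from kinetic A340 decline of NADH oxidation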
NADH enzymes: inhibitors of enzymes used to reach an NAD/NADH endpoint. coupled PK/LDH NADH assays, four targets. IC50, µM (top dose mostly 10 µM). 0.02% of 65,000 active. AID 774;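 active = single-dose screening hits from any of four coupled enzyme assays that gave an IC50 when retested across doses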;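 note: the DPM-DC format reads NADH fluorescence rather than 340 nm absorbance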
Fluor 339 460: intrinsic fluorescence of library compounds, ex339/em460 – biochemical, MLSMR library, data from DPM-DC assay, artefact control, profiling panel; compound autofluorescence, ex339/em460 nm, NADH buffer; hits give high values; 1 = no-compound wells, NADH background; fluorescence fold increase at 10 µM; 5.5% of 65,000 active; AID 709;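 active = at 10 µM, mean starting fluorescence two-fold or more over control wells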;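 note: signal is the first read of a kinetic run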
DPM-DC inhibit: S. pneumoniae DPM-DC inhibition | purified DPM-DC, PK/LDH coupled NADH fluorescence | calls only at 10 µM | 0.49% of 65,000 active | AID 556;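 active = the 320 compounds with the highest percent inhibition in the single-dose primary screen, excluding strongly autofluorescent ones, cut at about 32% in these data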;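 note: kinetic rate of NADH fluorescence loss reporting ADP formed by the decarboxylase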
Spn PMK inh: inhibitors of Streptococcus pneumoniae phosphomevalonate kinase. purified PMK, PK/LDH-coupled NADH absorbance 340 nm. inhibition, % at 10 µM. 0.49% of 65,000 active;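 active = top-ranked compounds by inhibition in the single 10 µM screen, taking a fixed number of the strongest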
Spn MK inh: S. pneumoniae mevalonate kinase inhibition; purified MK, PK/LDH-coupled NADH absorbance 340 nm; inhibition, % at 10 µM; 0.48% of 65,000 active; AID 555;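 active = ranked among the strongest by inhibition in the single 10 µM screen, a fixed top-ranked set picked for dose follow-up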
Of the large screens only hits and unclear results are named; the others gave an inactive call.

COc1ccc2c(c1)CCc1c-2n[nH]c1C(=O)O	none
CCC(C)NC(=O)CSc1nc2ccc(N3CCOCC3)cc2c(=O)n1CCc1ccccc1 (stereo not drawn)	Fluor 339 460 2.29
CC(=O)N1c2ccccc2C(=O)OC1c1cccnc1 (stereo not drawn)	none
O=C(NCc1ccco1)c1cc(-c2ccccc2)c(N2CCOCC2)s1	none
O=C(CCn1c(=O)c2sccc2n(Cc2cc(=O)n3ccccc3n2)c1=O)NCc1ccco1	Fluor 339 460 2.2
CCOc1cccc(NC(=O)c2ccc(S(=O)(=O)N3CCCC3)cc2)c1	none
NC(=O)C1CCN(c2nc(-c3ccccc3)nc3c2oc2ccccc23)CC1	Fluor 339 460 2.15
CCCc1cc(=O)[nH]c(SCC(=O)NC2CCCCC2)n1	none
CCOC(=O)C1CCN(S(=O)(=O)c2cccc(-c3cn4cccnc4n3)c2)CC1	Fluor 339 460 2.1 (not shown: DPM-DC inhibit)
Cc1cccn2c(=O)c3cc(C(N)=S)c(=N)n(CCCOC(C)C)c3nc12	Fluor 339 460 2
Fc1cc2nc(-c3ccncc3)[nH]c2cc1F	Fluor 339 460 2.2 (not shown: DPM-DC inhibit)
COC(=O)c1ccc(Nc2cc(C)nc(-c3ccccc3O)n2)cc1	DPM-DC inhibit active, Spn MK inh 81
C=CCn1c(=NC(=O)C2CC2)sc2cc(NC(C)=O)ccc21	Fluor 339 460 2.1 (not shown: DPM-DC inhibit)
COc1ccc(CCNc2oc(COc3ccc(F)cc3)nc2C#N)cc1	none
CC(C)Cn1cc(C(=O)NCCCN2CCCC2=O)c2c3ccccc3n(C)c2c1=O	Fluor 339 460 3.9
CCOC(=O)c1c(C)nc2c(C#N)cnn2c1C	Fluor 339 460 2.35
CCC(=O)Nc1nonc1-c1nc2ccccc2n1Cc1ccc(Cl)c(Cl)c1	Fluor 339 460 2.2
Cc1cccn2c(=O)c3cc(C(=O)NCc4ccco4)c(=N)n(C(C)C)c3nc12	Fluor 339 460 2.27 (not shown: DPM-DC inhibit)
O/N=C1\CCC\C1=C/c1ccco1	DPM-DC inhibit active
O=S(=O)(NCc1cccnc1)c1cc(Cl)ccc1Cl	none
COC(=O)c1ccccc1NC(=O)CN1C(=O)C2CCCN2c2ncc(Cl)cc21 (stereo not drawn)	Fluor 339 460 2.1
CCOC(=O)CSc1nnc(Cn2c(=O)sc3ccccc32)n1-c1ccccc1C	none
COC(=O)c1ccccc1NC(=O)c1cc(-c2cccc(OC)c2)on1	none
CC1(C(=O)NC2CCCCCCC2)CCC(=O)N1Cc1ccco1 (stereo not drawn)	Spn PMK inh 31
CC1=NN(c2ccccc2)C(=O)C1	Spn MK inh 53
N#Cc1c(N)nc2c(c1-c1ccncc1)CCCCC2	none
Cn1cnc2cc(NS(=O)(=O)c3ccc(Br)cc3)ccc21	none
CCc1cc(=O)oc2cc(OC(C)=O)cc(OC(C)=O)c12	Fluor 339 460 2.4 (not shown: DPM-DC inhibit)
COc1ccc(-c2cc(C(F)(F)F)n3nc(C(=O)N4CCCC4)cc3n2)cc1	Fluor 339 460 2.2 (not shown: DPM-DC inhibit)
CC1CCCCC1N=CC1=C(O)CC(C)(C)CC1=O (stereo not drawn)	none
Cc1ccc(N2CN=c3s/c(=C\c4ccccn4)c(=O)n3C2)cc1	none
Cn1c(C(=O)NCCCN2CCCC2=O)cc2c(=O)n(C)c3ccccc3c21	none
Cc1c(C(=O)Nc2ccc(-n3cnnn3)cc2)oc2ccccc12	Fluor 339 460 3.77 (not shown: DPM-DC inhibit)
CCOC(=O)c1sc2nc(N3CCOCC3)c3c(c2c1N)CCC3	Fluor 339 460 3.6 (not shown: DPM-DC inhibit)
Cc1cc(NS(=O)(=O)c2ccc(NC(=O)c3ccoc3C)cc2)nc(C)n1	none
Cc1ccc(S(=O)(=O)Nc2cc(C(=O)NCCN3CCCC3)ccc2N2CCCCC2)cc1	none
COCCN(CCOC)Cc1cc(=O)oc2cc3c(cc12)CCC3	none
COc1ccc2c(C)c(Cl)c(=O)oc2c1	Fluor 339 460 2.2 (not shown: DPM-DC inhibit)
CCc1ccccc1NC(=O)CSC1=C(C#N)C(c2ccc3c(c2)OCO3)C2=C(CCCC2=O)N1 (stereo not drawn)	none
COc1ccc(-c2csc(NC(=O)c3cc(C)on3)c2C#N)cc1OC	none
CCn1c(SCC(=O)Nc2ccc(Cl)cc2)nnc1C1CC1	Spn PMK inh 58
COc1c2ccoc2nc2c(OC)c(OCC(O)C(C)(C)O)ccc12 (stereo not drawn)	Fluor 339 460 2.5 (not shown: DPM-DC inhibit)
Cc1oc2cc(O)cc(O)c2c(=O)c1-c1ccc2c(c1)OCCCO2	none
O=c1oc2cc(Br)ccc2n1CSC1=NCCS1	none
CN(C)S(=O)(=O)Nc1ccccc1C(N)=O	Fluor 339 460 2.9 (not shown: DPM-DC inhibit)
COC(=O)C1=CN(C)C=C(C(=O)OC)C1c1ccccc1Cl	Fluor 339 460 3.9 (not shown: DPM-DC inhibit)
O=C(CSc1nnc(-c2ccc(Cl)s2)o1)N1CCOCC1	none
O=C(O)CSCCC(=O)Nc1ccc(F)cc1	none
Cc1cc(=O)oc2cc(OC(C)C(=O)O)c(Cl)cc12 (stereo not drawn)	Fluor 339 460 3.2, DPM-DC inhibit active
COC(=O)CC1SCCNC1=O (stereo not drawn)	none
COCCCNC(=O)CSC1=Nc2ccccc2C2=NC(CC(=O)NCc3ccccc3)C(=O)N12 (stereo not drawn)	Fluor 339 460 3.4
C=CCOC(=O)C1=C(C)NC(SCC(=O)Nc2ccc(C)c(Cl)c2)=C(C#N)C1c1ccco1 (stereo not drawn)	Fluor 339 460 2.3 (not shown: DPM-DC inhibit)
CCCNC(=O)c1ccccc1NS(=O)(=O)c1ccc2c(c1)OCCO2	none
O=C(c1ccccc1F)N(Cc1ccccc1)C1CCS(=O)(=O)C1 (stereo not drawn)	DPM-DC inhibit active
Cc1cccc(S(=O)(=O)c2c(N)n(Cc3ccco3)c3nc4ccccc4nc23)c1	Fluor 339 460 3.9 (not shown: DPM-DC inhibit)
O=C(c1ccccc1C(F)(F)F)N1CCN(S(=O)(=O)c2ccccc2)CC1	none
c1coc(-c2nc(-c3ccco3)c(-c3ccco3)nc2-c2ccco2)c1	Fluor 339 460 2.2 (not shown: DPM-DC inhibit)
CCN1CCN(C(=O)c2cc3c(=O)n4ccccc4nc3n2Cc2ccccc2)CC1	Fluor 339 460 3.9 (not shown: DPM-DC inhibit)
Cc1nc2c3c(-c4ccccc4)c(-c4ccccc4)oc3ncn2n1	none
Cc1cc(C)c(NC2=NCC(=O)N2C2CCCCC2)c(C)c1	none
O=C(Nc1ccc(F)cc1)N(CCCN1CCOCC1)Cc1cc2cc3c(cc2[nH]c1=O)OCO3	Fluor 339 460 2.71, DPM-DC inhibit active, Spn PMK inh 27.0
CCOC(=O)c1ccc(N=CC2=C(O)CC(c3ccco3)CC2=O)cc1 (stereo not drawn)	none
CCN(CC)S(=O)(=O)c1cccc(-c2nnc(SCCCC(=O)c3ccc(F)cc3)o2)c1	none
COC(=O)c1c(C)oc2ccc(OC(=O)c3cccs3)cc12	none
Cc1cccn2c(=O)c3cc(C(=O)NCc4ccccc4)c(=N)n(CCCN4CCOCC4)c3nc12	Fluor 339 460 5.2 (not shown: DPM-DC inhibit)
COc1ccc(OC)c(NC(=O)C23CCC(C)(C(=O)C2)C3(C)C)c1 (stereo not drawn)	none
COc1ccc(CCNC(=O)CSc2nc(O)c(CC(C)C)c(=O)[nH]2)cc1OC	none
CC1(C)CC(C(=O)Nc2nccs2)CCO1 (stereo not drawn)	none
COC(=O)c1cc(NCc2c(F)cccc2Cl)ccc1N1CCOCC1	Fluor 339 460 2.6, DPM-DC inhibit active
CCc1cc2c(=O)c(-c3nc4ccccc4n3C)c(COCC(=O)O)oc2cc1O	none

Bioassay records: PubChem, SRMLSC
